G9a inh – inhibitors of human histone lysine methyltransferase G9a. Potency, µM (series often up to 102 µM), inactives show at the highest dose activity, negative = inhibition, most hits filed as inhibitors. 350,000 compounds, 8.8% hits. AID 504332. Q96KQ7. G9a H3K9 monomethylation, AlphaScreen, 2 h; note: % is set by controls: 0 for no effect and ±100 for the full control effect; nearly all actives have a fitted effect of over 75% in size
Target sequence (Q96KQ7 913-1193 limits assumed): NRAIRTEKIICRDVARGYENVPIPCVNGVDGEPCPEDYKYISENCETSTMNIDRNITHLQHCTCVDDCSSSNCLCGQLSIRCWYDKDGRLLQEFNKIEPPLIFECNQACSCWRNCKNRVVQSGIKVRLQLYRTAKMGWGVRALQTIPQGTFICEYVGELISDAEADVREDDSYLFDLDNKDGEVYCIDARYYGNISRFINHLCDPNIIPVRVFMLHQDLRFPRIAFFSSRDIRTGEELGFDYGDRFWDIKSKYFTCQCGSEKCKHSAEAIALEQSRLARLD
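G9a (20 nM) was preincubated 15 min with compound, then reacted 2 h at room temperature with 500 nM biotin-H3K9 peptide and 20 µM SAM. Monomethyl-H3K9 detected by AlphaScreen using anti-H3K9me1 antibody.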
Sfp inh – blocks B. subtilis Sfp PPTase activity; Q9F4F7; Biochemical Sfp PPTase activity, qHTS; Potency, µM, without a hit: largest response in the series, negative = inhibition, actives largely listed as inhibitors; 310,000 compounds, 3.5% hits; AID 1490;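 note: the enzyme is Sfp with the accession as filed and its product quenches rhodamine fluorescence; 0% = enzyme reaction without inhibitor and -100% = no enzyme wells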
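Reaction rates are the 30-min fluorescence difference (ex 525, em 598 nm) in wells containing 15 nM Sfp, 5 uM rhodamine-CoA and 12.5 uM BHQ-2-YbbR at pH 7.6 with 10 mM MgCl2.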
HP1b chromo inh – HP1-beta chromodomain-methylated histone interaction inhibition; P83916; AlphaScreen HP1-beta / biotin-H3K9me3 peptide binding; Potency, µM (titrated, usually from 114 µM), without a hit: at the highest dose activity change, negative = inhibition, actives largely listed as inhibitors; 390,000 compounds, 0.56% hits; AID 540317; note: nearly all actives have a fitted effect of over 70% in size
Target sequence (P83916 whole entry, looked up): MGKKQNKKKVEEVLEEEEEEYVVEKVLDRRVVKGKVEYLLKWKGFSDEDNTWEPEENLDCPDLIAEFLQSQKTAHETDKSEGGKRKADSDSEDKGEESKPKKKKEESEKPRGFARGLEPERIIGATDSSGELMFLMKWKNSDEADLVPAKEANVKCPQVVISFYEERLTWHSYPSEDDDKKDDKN
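HP1-beta protein (50 nM final) preincubated 30 min at room temperature with biotinylated H3(1-18)K9me3 peptide (50 nM) in PBS pH 7.4, 0.01% Tween-20, then compound added for 30 min. AlphaScreen streptavidin donor/nickel chelate acceptor beads (10 ug/mL final), 30 min dark, luminescence read.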
BAZ2B block – BAZ2B (human) inhibition | Q9UIF8 | AlphaScreen BAZ2B-H3K14Ac peptide displacement | Potency, µM (series often up to 114 µM), for inactives: top-dose activity change, negative = inhibition, most hits filed as inhibitors | 360,000 compounds, 4.4% hits | AID 504333; note: % is set by controls: 0 for no effect and ±100 for the full control effect; nearly all actives have a fitted effect of over 60% in size
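Multi-concentration screen (max 110 uM) measuring displacement of acetylated histone H3 peptide from BAZ2B by AlphaScreen, using 50 nM protein, 50 nM peptide and 10 ug/mL streptavidin donor plus Ni-chelate acceptor beads.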
JMJD2A Tudor inh – inhibitors of human JMJD2A Tudor domain | O75164 | AlphaScreen JMJD2A-Tudor / H3K4me3 peptide binding | Potency, µM (highest dose often 114 µM), inactives show at the highest dose activity change, negative = inhibition, actives largely listed as inhibitors | 390,000 compounds, 4.4% hits | AID 504339; note: % is set by controls: 0 for no effect and ±100 for the full control effect; nearly all actives have a fitted effect of over 50% in size
Starred values were filed as active, the others as inactive; ? = inconclusive; . = no result shown; ! = not confirmed by another sample; [ ] = another dose, or the depositor's remark. Compounds with a hit are over-represented: about 12% of the library has one in this group of screens. Calls come from the whole dose curve; as a rule, active = well fitted curve in the direction sought with a large enough effect; inconclusive = small, poorly fitted or top-dose-only effect, or another doubt; inactive = no such curve, though single readings can be large; an effect the other way counts as inactive or inconclusive. Potency is the fitted concentration of half-maximal effect.

SMILES	G9a inh	Sfp inh	HP1b chromo inh	BAZ2B block	JMJD2A Tudor inh
CC[C@H](C)C1NC(=O)[C@H](CC(=O)O)NC(=O)c2cc([N+](=O)[O-])cc(I)c2NCCC(C(N)=O)NC1=O (some centres not stated)	?	21.0%	24.8%	-32.0%	-20.0%
O=C(COC(=O)/C=C/c1ccc([N+](=O)[O-])cc1)NC(c1ccccc1)c1ccccc1	-12.0%[59 µM]	-16.7%	27.6%	7.7%	-14.9%[57.1 µM]
COc1ccc(Nc2c3c(nc4ccc(NC(=O)c5ccc(F)cc5)cc24)CCCC3)cc1OC	?	.	?	31.6µM*	56.2µM*
COc1cccc(C2=NOC(C(=O)Nc3cc(C)nn3-c3ccccc3)C2)c1OC (configuration not stated)	44.7µM*	?	16.9%	10.3%	6.1%
Cc1ccc(-n2cc(C(=O)O)c(=O)cc2C)c(C)c1	50.1µM*	-14.4%	11.2%	?	-12.5%
NC(=NCCCCCCN=C(N)/N=C(\N)Nc1ccc(Cl)cc1)/N=C(\N)Nc1ccc(Cl)cc1	14.1µM*!	28.2µM*!	23.2%	-28.1%	-31.7%
CCCC1O[C@@H]2C[C@H]3[C@@H]4CCC5=CC(=O)C=C[C@]5(C)[C@H]4[C@@H](O)C[C@]3(C)[C@]2(C(=O)CO)O1 (some centres not stated)	-14.9%[59 µM]	-17.6%	25.9%	-1.6%	-21.6%
Cc1cc(CNC(=O)CC2C(=O)NCCN2Cc2ccccc2C(F)(F)F)nn1C (configuration not stated)	?	-6.8%	41.7%	-2.7%	-13.1%
Cc1sc2ncn(CC(=O)N3CCC(C(N)=O)CC3)c(=O)c2c1S(=O)(=O)N1CC(C)CC(C)C1 (configuration not stated)	-0.6%	14.0%	-95.2%	3.3%	100µM*
C=CC[C@@H](CC(=O)N[C@H](CO)Cc1ccccc1)C(=O)N[C@@H](C)COC(=O)[C@@H](CC=C)Cc1ccc(F)cc1	.	.	31.1%	.	-7.0%
C=CCOc1cccc(/C=N/NC(=O)C(OC)c2ccccc2)c1 (configuration not stated)	-2.7%[0.501 µM]	?	24.9%	-1.3%	-16.4%
Cc1cccc(CN2C(=O)N/C(=C/c3ccc(C)s3)C2=O)c1	0.9%[12.7 µM]	-24.2%	48.1%	4.6%	3.3%
O=c1c(-c2ccc(Cl)cc2)nc2cncnc2n1Cc1ccccc1	8.7%[12.7 µM]	3.2%	.	.	.
COc1ccc(OC)c2sc(N(CCN(C)C)C(=O)c3ccc4ccccc4c3)nc12	15.8µM*	?	-19.3%[57 µM]	?	?
COc1ccc(CN2CC(=O)N(c3cccc(Cl)c3)C2=S)cc1OC	-3.0%[0.501 µM]	10.1%	57.0%	-14.0%	-10.6%
CCOC(=O)N1CCN(Cc2c(NC(=O)c3ccco3)sc(C)c2C)CC1	-2.5%[59 µM]	-22.8%	16.6%	-13.8%	-9.1%
COCCSc1ccccc1C(=O)Nc1cccnc1	1.58µM*	?	23.4%	-3.1%	0.6%
C(COC1CC2CC1C1C2CC2OC21)OC1CC2CC1C1C2CC2OC21 (configuration not stated)	.	.	5.8%	.	-9.7%
CC(C)C[C@H]1CN=C(Nc2ccccc2)N1CCc1ccc(F)cc1	1.7%[2.33 µM]	.	15.9%	2.7%	-13.2%
COc1cc(-c2c(C#N)c(N)nc3c2CCCC3)ccc1O	-32.6%	5.2%	-6.7%	-11.8%	-28.8%[11.4 µM]
O=C(O)c1ccccc1Nc1cc(Cl)c2nonc2c1[N+](=O)[O-]	44.7µM*	?	32.1%	-32.7%	-20.5%
Cc1cccc(N2CCN(C(=S)c3ccccc3)CC2)c1	?	?	-5.9%	-37.7%	-32.9%
COc1ccc(CNc2ncncc2-c2ccc(N(C)C)cc2)c(OC)c1	-0.7%[0.501 µM]	79.4µM*	.	.	.
NC1=NC[C@H](Cc2ccccc2)N1CCc1cc(C(F)(F)F)cc(C(F)(F)F)c1	1.4%[12.7 µM]	-10.5%	15.2%	1.2%	-9.9%
CCc1ccc(CN2CCN(c3ncccn3)CC2)cc1	5.6%[0.501 µM]	?	-21.3%	50.1µM*	20µM*
SMILES	G9a inh	Sfp inh	HP1b chromo inh	BAZ2B block	JMJD2A Tudor inh
O=C(COC(=O)c1cc(-c2ccccc2)nc2ccccc12)c1ccc(Br)cc1	27.9%[59 µM]	.	37.0%	11.8%	4.9%
CCOc1ccc(C(=O)Nc2ccc3c(c2)OCCO3)cc1OC	5.0%[59 µM]	2.8%	33.3%	1.6%	-14.1%
CC(=O)c1ccc(N2CCN(c3ccc(C(N)=O)cc3[N+](=O)[O-])CC2)cc1	.	-5.7%	25.4%	-37.3%	-23.1%
CN(C(=O)COC(=O)C1CCN(S(=O)(=O)c2cccs2)CC1)c1ccccc1	-33.8%	18.1%	38.3%	15.5%	-3.8%
CCOc1ccc(NC(=S)NC(=O)c2c(Br)cnn2C)c([N+](=O)[O-])c1	28.2µM*	-6.0%	?	?	?
O=C(NN1C(=O)/C(=C\c2ccc(O)c([N+](=O)[O-])c2)SC1=S)c1ccccc1Cl	3.98µM*	-3.6%	-31.9%	39.8µM*	56.2µM*
Cc1nc2ccc(NC(=O)COc3ccccc3[N+](=O)[O-])cc2s1	6.6%	5.2%	36.3%	-2.3%	-5.8%
CC(=O)c1ccccc1NS(=O)(=O)c1cccc2nonc12	-5.1%	6.7%	24.4%	-13.5%	-5.7%
COC(=O)c1ccc(NC(=S)Nc2ccccn2)cc1	?	11.0%	12.0%	-5.2%	?
O=C(Nc1ccc(S(=O)(=O)Nc2nccs2)cc1)c1cc(-c2ccccc2)nc2ccccc12	7.94µM*	4.0%	?	?	31.6µM*
COc1ccc(N2C(=O)C(=O)/C(=C(/O)c3ccc(C)cc3)C2c2cccnc2)cc1 (configuration not stated)	?	-8.7%	0.0%	56.2µM*	?
Cc1ccc(OCC(=O)N2CCCc3ccccc32)cc1	-7.0%[59 µM]	13.8%	35.3%	9.0%	7.9%
CCOC(=O)c1cc(C#N)c(N2CCN(c3ccc(OC)cc3)CC2)[nH]c1=O	5.01µM*	5.4%	4.5%	?	-26.9%
Cn1c[n+](C)cc1/C=N/O	39.8µM*	0.2%	8.1%	89.1µM*	50.1µM*
Cn1c(-c2ccccc2Br)n[nH]c1=S	.	.	-16.2%	.	4.47µM*
Cc1ccccc1C(=O)Oc1ccc(Br)cc1C(=S)N1CCCC1	44.7µM*	-0.9%	15.9%	-0.6%	-8.3%
COc1ccc2oc(=O)c(-c3nnc(-c4ccc(C)cc4)o3)cc2c1	9.3%[59 µM]	.	24.3%	5.6%	-9.2%
Cc1[nH]c2ccccc2c1C1=CC(=O)C=CC1=O	.	.	?	.	3.16µM*
COc1ccc(NC2CCCN(C(=O)CCc3scnc3C)C2)cc1 (configuration not stated)	?	19.0%	-3.6%	-24.6%	-19.0%
O=C(Nc1ccc(F)cc1)c1cccc(N2C(=O)C3C4CCC(C4)C3C2=O)c1 (configuration not stated)	3.16µM*	1.8%	27.1%	-1.4%	17.9%
Cc1ccc(N2CCCn3c2cc(C)c(C#N)c3=O)cc1Cl	-50.0%[59 µM]	5.7%	24.7%	-5.3%	-13.5%
COc1ccc(CCNC(=S)NC2CCN(Cc3ccccc3)CC2)cc1OC	-11.1%	15.6%	35.7%	-34.5%	-25.9%
COc1ccc(Cl)cc1/C=C/c1ccc2cccc(O)c2n1	-42.0%	9.5%	36.9%	?	-24.2%
CC(C)(C)OC(=O)N1CCC(c2c(C(=O)N3CCN(Cc4ccccc4)CC3)cnn2-c2cccc(Cl)c2)CC1	-32.6%[59 µM]	.	-3.3%	-7.9%[57.1 µM]	-32.7%
